From PubChem BioAssay (NCATS)
“And” between values parts separate entries of the source, which are not always exact repeats. Equal entries are not always repeated. Records with an inconclusive call do not appear. The source made the active and inactive calls. Unless noted, the call rests on the fitted dose curve; in most records, active means well fitted curve in the direction sought with a large enough effect; inconclusive means small, poorly fitted or top-dose-only effect, or another doubt; inactive means no such curve, though single readings can be large; an effect the other way counts as inactive or inconclusive.

Assays:
[1] = Stat Signaling Pathway (AID 446; active means well fitted curve in either direction with a large enough effect, not every such curve was filed as active); details: ME-180 SIE beta-lactamase reporter, IL-6 stimulated, 5 h; series mostly up to 38 µM
Procedure, shortened: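 ME-180 SIE-bla cells; overnight plating; cpd + IL-6 40 pM, 5 h, 37 C; LiveBLAzer 2.5 h RT; 460/530 nm emission ratio. Normalized to 300 pM IL-6 and 125 nM JAK inhibitor controls.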

[2] = molecular target: Cytochrome P450 2C9 (Homo sapiens) (UniProt P11712); test: qHTS Assay for Inhibitors and Substrates of Cytochrome P450 2C9 (AID 883); details: recombinant CYP2C9, luciferin-H luminescence, 60 min; series mostly up to 57.1 µM
Sequence of Cytochrome P450 2C9 (Homo sapiens) (P11712 whole entry, looked up): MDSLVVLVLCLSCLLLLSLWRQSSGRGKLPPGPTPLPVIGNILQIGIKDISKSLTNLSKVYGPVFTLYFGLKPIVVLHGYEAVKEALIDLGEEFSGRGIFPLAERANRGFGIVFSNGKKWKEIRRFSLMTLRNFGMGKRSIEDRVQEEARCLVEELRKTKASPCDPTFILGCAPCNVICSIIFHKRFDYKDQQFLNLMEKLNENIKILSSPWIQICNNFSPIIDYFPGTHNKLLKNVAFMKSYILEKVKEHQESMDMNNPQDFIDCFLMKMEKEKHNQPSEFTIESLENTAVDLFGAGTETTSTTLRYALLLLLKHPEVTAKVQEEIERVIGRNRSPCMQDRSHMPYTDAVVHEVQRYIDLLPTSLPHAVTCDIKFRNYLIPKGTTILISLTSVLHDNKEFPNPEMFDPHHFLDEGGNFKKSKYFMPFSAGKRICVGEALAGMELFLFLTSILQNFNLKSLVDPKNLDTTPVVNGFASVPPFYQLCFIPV
Procedure, shortened: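 A luminogenic readout tracked human CYP2C9 (10nM) converting deoxyluciferin (100uM, at KM) in 25mM KPO4 during 60 min at 37C with regenerated NADPH. Values normalized to 57uM sulphaphenazole as complete inhibition.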

[3] = molecular target: Cytochrome P450 2C19 (Homo sapiens) (UniProt P33261); test: qHTS Assay for Inhibitors and Substrates of Cytochrome P450 2C19 (AID 899); details: recombinant CYP2C19, luciferin-H EGE luminescence; series mostly up to 57.1 µM
Sequence of Cytochrome P450 2C19 (Homo sapiens) (P33261 whole entry, looked up): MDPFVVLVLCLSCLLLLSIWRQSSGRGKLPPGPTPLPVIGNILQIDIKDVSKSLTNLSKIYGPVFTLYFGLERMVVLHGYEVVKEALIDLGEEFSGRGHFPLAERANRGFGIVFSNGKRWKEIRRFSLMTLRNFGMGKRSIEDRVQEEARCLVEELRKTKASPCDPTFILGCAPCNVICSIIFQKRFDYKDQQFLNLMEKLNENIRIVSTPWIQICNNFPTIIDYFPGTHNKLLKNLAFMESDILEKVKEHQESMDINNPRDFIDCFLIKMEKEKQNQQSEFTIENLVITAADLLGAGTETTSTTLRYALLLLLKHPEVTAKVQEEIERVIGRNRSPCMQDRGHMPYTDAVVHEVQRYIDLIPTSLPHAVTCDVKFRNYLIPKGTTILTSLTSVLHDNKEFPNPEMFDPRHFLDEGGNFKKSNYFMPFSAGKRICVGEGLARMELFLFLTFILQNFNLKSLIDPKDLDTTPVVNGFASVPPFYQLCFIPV
Procedure, shortened: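 NADPH-dependent conversion of Luciferin-H EGE (10uM, at KM) by 5nM enzyme in 50mM KPO4, 60 min at 37C following 10 min compound preincubation. Stopped with luciferin detection buffer; luminescence read after 20 min.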

[4] = molecular target: Cytochrome P450 3A4 (Homo sapiens) (UniProt P08684); test: qHTS Assay for Inhibitors and Substrates of Cytochrome P450 3A4 (AID 884); details: recombinant CYP3A4, Luciferin-PPXE luminescence; series mostly up to 57.1 µM
Sequence of Cytochrome P450 3A4 (Homo sapiens) (P08684 whole entry, looked up): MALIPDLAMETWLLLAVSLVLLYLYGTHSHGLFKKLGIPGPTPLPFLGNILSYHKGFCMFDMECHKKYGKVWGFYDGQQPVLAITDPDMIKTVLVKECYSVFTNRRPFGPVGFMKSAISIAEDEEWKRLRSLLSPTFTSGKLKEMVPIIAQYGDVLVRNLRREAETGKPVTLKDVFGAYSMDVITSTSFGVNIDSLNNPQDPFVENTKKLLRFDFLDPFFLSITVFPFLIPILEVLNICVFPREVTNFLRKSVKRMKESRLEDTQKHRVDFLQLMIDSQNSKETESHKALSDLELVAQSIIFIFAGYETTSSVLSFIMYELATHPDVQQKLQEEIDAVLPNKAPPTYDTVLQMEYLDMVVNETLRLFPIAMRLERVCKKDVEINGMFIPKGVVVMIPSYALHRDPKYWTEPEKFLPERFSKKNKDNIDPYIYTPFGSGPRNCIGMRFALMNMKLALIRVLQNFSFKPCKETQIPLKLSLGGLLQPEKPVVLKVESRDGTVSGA
Procedure, shortened: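 20 nM human CYP3A4 with 25 uM Luciferin-PPXE (at KM) in 200 mM KPO4, preincubated 10 min with compound; NADPH regeneration started a 60 min RT reaction. Luciferin detected by luminescence, normalized to 57 uM ketoconazole as full inhibition.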

[5] = KB-8-5-11 Cancer Cell Toxicity qHTS against the NCATS CANVASS Library (AID 1347364); details: KB-8-5-11 MDR cells viability, CellTiter-Glo, 72 h; series mostly up to 46.1 µM
Procedure, shortened: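 Plate 500 KB-8-5-11 cells per well in DMEM + 10% FBS, add compounds by pin transfer, incubate 72 hr at 37C. Add CellTiter-Glo, wait 10 minutes at room temperature, read luminescence.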

[6] = MCF7 Cancer Cell Toxicity qHTS against the NCATS CANVASS Library (AID 1347369); details: MCF7 viability, ATP luminescence (CellTiter-Glo), 72 h; series mostly up to 46 µM
Procedure, shortened: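 Cells seeded at 500/well, then compound pinned. Plates incubated 72 hr at 37C, 5% CO2. CellTiterGlo added; luminescence read.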

[7] = qHTS for ATAD5 Antagonist screened against the NCATS CANVASS Library (AID 1347370); details: HEK293T-ATAD5-luc, 5-FUrd stimulated, luminescence, 16 h; series mostly up to 46.1 µM
Procedure, shortened: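 HEK293T cells with stably integrated ATAD5-luciferase reporter, 2000/well, 5 h attachment; compounds plus 10 µM 5-fluorouridine, 16 h at 37 °C. Luciferase luminescence read, with CellTiter-Fluor viability read first.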

[8] = molecular target: Nuclear receptor subfamily 1 group I member 3 (Homo sapiens) (UniProt Q14994); test: qHTS for Constitutive Androstane Receptor (CAR) Antagonist screened against the NCATS CANVASS Library (AID 1347372); details: HepG2-hCAR-CYP2B6 luciferase, CITCO-stimulated antagonist mode; series mostly up to 46.1 µM
Sequence of Nuclear receptor subfamily 1 group I member 3 (Homo sapiens) (Q14994 whole entry, looked up): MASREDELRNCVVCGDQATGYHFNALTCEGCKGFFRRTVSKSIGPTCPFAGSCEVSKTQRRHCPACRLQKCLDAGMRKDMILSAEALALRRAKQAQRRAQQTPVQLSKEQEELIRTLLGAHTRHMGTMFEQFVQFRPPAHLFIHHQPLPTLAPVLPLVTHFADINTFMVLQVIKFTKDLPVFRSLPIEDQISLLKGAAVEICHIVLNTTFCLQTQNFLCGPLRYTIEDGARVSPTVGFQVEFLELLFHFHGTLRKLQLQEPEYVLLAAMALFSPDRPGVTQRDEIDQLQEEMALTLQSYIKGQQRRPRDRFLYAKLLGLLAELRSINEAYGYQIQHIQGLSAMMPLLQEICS
Procedure, shortened: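 HepG2 cells stably carrying hCAR and a CYP2B6-2.2kb luciferase reporter were exposed to compounds plus 50 nM CITCO for 24hr at 37C. CAR activity was read by ONE-Glo luminescence, with viability measured first by CellTiter-Fluor.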

[9] = qHTS for Inflammasome Signaling Inhibitors: IL-1-beta AlphaLISA screen against the NCATS CANVASS Library (AID 1347379); details: THP-1 LPS/ATP, IL-1B AlphaLISA secretion, 16 h; series mostly up to 57.5 µM
Procedure, shortened: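 THP-1 cells pretreated 1 hr with compound (up to 57.5 uM final), then stimulated with LPS (250 ng/mL final) and ATP (1.25 mM final). Secreted IL-1B measured by AlphaLISA after 16 hr; glyburide as positive control.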

[10] = qHTS for Activators of p53 Stress Response Pathway screened against the NCATS CANVASS Library (AID 1347388); details: p53RE-bla HCT-116, beta-lactamase reporter, 16 h; series mostly up to 46.1 µM
Procedure, shortened: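 p53RE-bla HCT-116 cells (4000/well) were plated 5 h at 37C, exposed to compounds for 16 h at 37C over an 11-point concentration series, then loaded with CCF4 for 2 h at room temperature; 460/530 nm emission ratio read.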

[11] = Secretion counterscreen for inhibitors of the SERCaMP assay screened against the NCATS CANVASS Library (AID 1347390); details: SH-SY5Y constitutive GLuc secretion, luminescence, 20 h; series mostly up to 76.6 µM
Procedure, shortened: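 SH-SY5Y-GLuc STOP cells; 4 h attach; cpds 0.001 - 77 uM (qHTS, 11 pts), 20 h 37C/5% CO2; coelenterazine in glow buffer; luminescence, 5 s exposure.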

[12] = qHTS for activators of dead-cell proteases activity screened against the NCATS CANVASS Library (AID 1347392); details: HepG2 cytotoxicity, dead-cell protease luminescence, 5 h; series mostly up to 46.1 µM
Procedure, shortened: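 HepG2 cells (2000/well) attached 18 h at 37C, then exposed 5 h to compounds (11-point qHTS). Dead-cell protease activity read as luminescence from cell-impermeant AAF-aminoluciferin substrate after 15 min at room temperature.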

[13] = qHTS for inhibitors of Wild type Zika virus screened against the NCATS CANVASS Library (AID 1347396); details: Vero cells, Zika virus CPE, CellTiter-Glo, 72 h; series mostly up to 45.9 µM
Procedure, shortened: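 Vero 766 cells, 1000/well, o/n attach; cpds pin-transferred (11-pt qHTS); WT Zika added; 72 h, 37C, 5% CO2; CellTiter Glo lumi. Uninfected + vehicle = 100% inhibition.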

[14] = Redox Reaction Profiling qHTS: Assay Interference Panel against the NCATS CANVASS Library (AID 1347401); details: resazurin-DTT redox cycling, fluorescence, 15 min; series mostly up to 57.1 µM
Procedure, shortened: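 Resazurin (5 uM) conversion to resorufin measured with 200 uM DTT in 50 mM HEPES pH 7.3, 50 mM NaCl. Compounds tested in 11-point qHTS series. Fluorescence (ex 525/em 598 nm) read before and after 15 min dark incubation.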

[15] = qHTS for inhibitors of Rabies Virus screened against the NCATS CANVASS Library (AID 1347402; calls by dose curve); details: Rabies virus infection cell assay; series mostly up to 45.9 µM
[16] = qHTS for Hypoxia signaling pathway (HIF-1) antagonists against the NCATS CANVASS Library (AID 1347374); details: HRE-bla ME-180 cells, HIF-1 beta-lactamase reporter, CoCl2; series mostly up to 38.3 µM
Procedure, shortened: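 HRE-bla ME-180 cells in medium with 0.5% dialyzed FBS received compounds (11-point series) plus CoCl2 (60 uM addition stock) for 17 hrs at 37C. Beta-lactamase activity read with CCF4 (405 nm ex, 460/530 nm em); CellTiter-Glo viability measured in same wells.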

[17] = qHTS for inhibitors of ER calcium dysfunction: SERCaMP assay screened against the NCATS CANVASS Library (AID 1347393); details: SH-SY5Y GLuc-SERCaMP (Gaussia luciferase released on ER calcium loss) secretion, thapsigargin, luminescence; series mostly up to 76.6 µM
Procedure, shortened: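 qHTS in SH-SY5Y reporter cells: 16 h compound pretreatment, 4 h thapsigargin, then secreted Gaussia luciferase measured by luminescence.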

[18] = molecular target: Guanine nucleotide-binding protein G(i) subunit alpha-1 (Homo sapiens) (UniProt P63096); test: qHTS Assay for Inhibitors of RGS12 GoLoco Motif Activity (Green Fluorophore) (AID 879); details: Galphai1/FITC-RGS12 GoLoco peptide, fluorescence polarization; series mostly up to 57.1 µM
Sequence of Guanine nucleotide-binding protein G(i) subunit alpha-1 (Homo sapiens) (P63096 whole entry, looked up): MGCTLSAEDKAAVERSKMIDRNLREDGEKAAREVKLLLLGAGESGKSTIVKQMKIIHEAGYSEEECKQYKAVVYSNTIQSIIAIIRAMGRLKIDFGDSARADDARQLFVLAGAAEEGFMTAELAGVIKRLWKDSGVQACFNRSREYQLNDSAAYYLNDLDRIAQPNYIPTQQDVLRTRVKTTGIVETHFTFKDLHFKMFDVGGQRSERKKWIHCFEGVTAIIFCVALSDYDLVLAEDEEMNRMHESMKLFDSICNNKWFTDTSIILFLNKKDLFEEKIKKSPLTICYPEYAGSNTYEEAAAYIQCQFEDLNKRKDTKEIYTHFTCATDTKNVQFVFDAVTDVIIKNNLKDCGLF
Procedure, shortened: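 Fluorescence polarization assay: 50 nM Gαi1 with 10 nM FITC-labeled RGS12 GoLoco peptide in 10 mM Tris pH 7.5, 150 mM NaCl, 0.1 mM GDP, 0.05% NP40, 10 min at room temperature with compound.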

[19] = molecular target: Pyruvate kinase (Leishmania mexicana) (UniProt Q27686); test: qHTS Validation Assay for Inhibitors of Leishmania Mexicana Pyruvate Kinase (AID 945); details: purified L. mexicana pyruvate kinase, enzyme activity, E451W mutant enzyme; series mostly up to 57.5 µM
Sequence of Pyruvate kinase (Leishmania mexicana) (Q27686 2-499 E452W): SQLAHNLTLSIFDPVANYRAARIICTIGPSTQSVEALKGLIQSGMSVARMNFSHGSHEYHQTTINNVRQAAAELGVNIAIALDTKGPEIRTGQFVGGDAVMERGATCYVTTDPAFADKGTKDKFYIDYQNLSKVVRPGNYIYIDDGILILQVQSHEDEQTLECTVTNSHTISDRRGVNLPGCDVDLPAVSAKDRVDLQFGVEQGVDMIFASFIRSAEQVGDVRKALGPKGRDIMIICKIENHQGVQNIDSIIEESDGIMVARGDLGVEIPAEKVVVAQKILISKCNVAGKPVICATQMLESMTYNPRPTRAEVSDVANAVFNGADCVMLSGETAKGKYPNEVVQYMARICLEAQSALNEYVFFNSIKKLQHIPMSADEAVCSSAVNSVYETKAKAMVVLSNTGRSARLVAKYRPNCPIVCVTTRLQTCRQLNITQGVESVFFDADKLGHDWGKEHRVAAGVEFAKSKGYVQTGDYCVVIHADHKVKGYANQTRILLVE
Procedure, shortened: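 Pyruvate kinase activity of E451W LmPYK (0.2 nM) was followed as ATP output after 1 h at room temperature with 0.5 mM PEP and 0.1 mM ADP, detected by PKLight luminescence.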

[20] = molecular target: alpha-glucosidase (Oryza sativa, rice) (UniProt Q653V4); test: Counterscreen for Glucocerebrosidase Inhibitors: qHTS Assay for Rice alpha-Glucosidase at pH 5.0 (AID 997); details: rice alpha-glucosidase enzyme activity; series mostly up to 76.9 µM
Procedure, shortened: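 Rice alpha-glucosidase (4 nM final) with 400 uM 4-methylumbelliferyl-alpha-D-glucopyranoside in citrate buffer pH 5.0, 20 min at room temperature, stopped at pH 10; fluorescence 365/440 nm, compounds 0.7 nM–77 uM, AC50 from Hill fits.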

O=C1C2CCN(CC2)C1(CO)CO
active: Potency [2] 63.1 nM | Potency [3] 631 nM
inactive: activity, negative = inhibition [1] 4.51% [at 7.69 µM]

CCN(CC)CCO[C@H]1CC[C@@]2(C)C(=CC[C@@H]3[C@H]2CC[C@]2(C)C(=O)CC[C@H]32)C1
inactive: Potency [4]

c1ccc2c3c([nH]c2c1)CNCC3
inactive: outcome [1] | Potency [5] | Potency [6] | Potency [7] | Potency [8] | Potency [9] | Potency [10] | Potency [11] | Potency [12] | Potency [13] | Potency [14] | outcome [15]

c1cncc(C2CCCCN2)c1 (centres undefined)
inactive: Potency [4]

CCN1C[C@]2(C)CC[C@H](O)[C@]34C1C(C[C@H]23)[C@@]12CC[C@H](CC14)[C@](O)(COC(=O)c1ccc(OC)c(OC)c1)[C@H]2O (some centres undefined)
inactive: Potency [5] | Potency [6] | Potency [7] | Potency [8] | Potency [16] | Potency [9] | Potency [10] | Potency [11] | Potency [12] | Potency [13] | Potency [14] | outcome [15]
active: Potency [17] 10.8 µM

CNCCc1c[nH]c2ccccc12
inactive: outcome [1] | Potency [5] | Potency [6] | Potency [7] | Potency [8] | Potency [16] | Potency [9] | Potency [10] | Potency [11] | Potency [12] | Potency [17] | Potency [13] | Potency [14] | outcome [15]

CCCC[C@@H]1CC[C@H]2CCCC(CCC)N12 (some centres undefined)
inactive: Potency [5] | Potency [6] | Potency [7] | Potency [8] | Potency [16] | Potency [9] | Potency [10] | Potency [12] | Potency [13] | Potency [14] | outcome [15]

CO[C@@H](/C=C/CC/C=C/C(=O)O)[C@@H](O)[C@H](C)[C@@H](O)/C(C)=C/[C@H](C)C(=O)CCCC1CC(=O)NC(=O)C1
inactive: Potency [5] | Potency [6] | Potency [7] | Potency [8] | Potency [16] | Potency [9] | Potency [10] | Potency [11] | Potency [12] | Potency [17] | Potency [13] | Potency [14] | outcome [15]

CC(C)[C@@]1(NC(=O)[C@@H]2C[C@H]3c4cccc5[nH]cc(c45)C[C@@H]3N(C)C2)O[C@@]2(O)[C@H]3CCCN3C(=O)[C@H](Cc3ccccc3)N2C1=O
inactive: outcome [18] | outcome [19] | outcome [20]
active: Potency [2] 2.51 µM and 6.31 µM | Potency [3] 3.98 µM and 5.01 µM

Fc1ccc(C(OCCN2CCN(C/C=C\c3ccccc3)CC2)c2ccc(F)cc2)cc1
active: Potency [2] 7940 nM | Potency [3] 7940 nM

COC(=O)N1CCN(C(=O)Cc2ccc(Cl)c(Cl)c2)[C@H](CN2CCCC2)C1
inactive: outcome [1] | outcome [18] | outcome [19] | outcome [20]
